HTR1E agonist = agonists of human 5-HT1E serotonin receptor; P28566; CHO 5-HT1E Ga15 NFAT-bla reporter, FRET; 0% DMSO wells, 100% control agonist wells; activation, % at 6 µM; hit rate 0.69% among 65,000;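 active means activation above a set limit, the screen-wide mean activation plus 3 SD, cut at about 8.5% in these data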;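 further: 100% = positive control agonist at 1 µM giving full maximal response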
5HT1E antag = 5-HT1E (human) receptor antagonism; P28566; CHO 5-HT1E Ga15 NFAT-bla reporter, FRET, antagonist; inhibition, % at 6 µM; hit rate 0.99% among 65,000;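 active means inhibition above a set limit, the mean inhibition across every tested compound plus 3 SD, cut at about 29% in these data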;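 further: signal is the 460 over 535 nm emission ratio of beta-lactamase substrate; 0% = agonist plus DMSO wells and 100% = wells without agonist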
HER2 expr 66K = Her2 kinase expression inhibition | HER2 level % of control, % at 10 µM | P04626 | hit rate 0.69% among 65,000 | SKBR-3 HER2 protein level, AlphaScreen, 18-24 h; stronger effect = lower value | AID 645;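 active means HER2 level under 5% of the carrier-only control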;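 further: 100% = DMSO carrier and 0% = 500 nM PU-H71 HSP90 inhibitor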
5HT1a antag = antagonists of human 5-HT1a serotonin receptor | P08908 | CHO 5-HT1a Ga15 NFAT-bla reporter, antagonist mode | inhibition, % at 10 µM | hit rate 0.68% among 62,000 | AID 612;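 active means inhibition above the mean of all tested compounds plus 3 SD, cut at about 43% in these data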;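 further: receptor stimulated by 5-CT agonist at 100 nM near EC80; beta-lactamase reporter measured by ratiometric fluorescence of a cleavable substrate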
Target sequence (P08908 whole entry, looked up): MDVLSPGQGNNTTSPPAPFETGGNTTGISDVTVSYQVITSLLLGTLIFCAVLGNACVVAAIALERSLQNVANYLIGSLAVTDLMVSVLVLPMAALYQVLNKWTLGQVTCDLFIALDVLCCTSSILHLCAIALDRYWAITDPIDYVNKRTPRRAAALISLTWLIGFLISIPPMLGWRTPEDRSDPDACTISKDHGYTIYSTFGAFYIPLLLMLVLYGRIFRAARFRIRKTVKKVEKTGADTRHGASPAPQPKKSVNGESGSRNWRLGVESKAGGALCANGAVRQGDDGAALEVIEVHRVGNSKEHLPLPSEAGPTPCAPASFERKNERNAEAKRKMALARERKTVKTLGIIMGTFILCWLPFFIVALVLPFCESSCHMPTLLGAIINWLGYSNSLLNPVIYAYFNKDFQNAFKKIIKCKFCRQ
HTR1A agonist = 5-HT1a (human) receptor agonism; AID 567; hit rate 0.56% among 65,000; activation, % at 10 µM; CHO 5-HT1a Ga15 NFAT-bla reporter, FRET ratio; 0% basal, 100% maximal reference agonist;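 active means activation above the screen-wide mean activation plus 3 SD, cut at about 19% in these data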;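 further: 0% = DMSO wells and 100% = 5-CT at EC100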
* = called active by the depositor. Compounds with a hit are over-represented: about 3% of the library has one in this group of screens.

`Cc1onc(-c2ccccc2Cl)c1C(=O)Nc1cnn(Cc2ccccc2)c1` gave HTR1E agonist 1, 5HT1E antag -9, HER2 expr 66K 95, 5HT1a antag -8 and HTR1A agonist 2.
Screening COc1cccc2c1OC1(C)CC2NC(=O)N1c1cccc(C(=O)Nc2ccc3c(c2)OCCO3)c1 (configuration not stated) returned HTR1E agonist 0, 5HT1E antag 4, HER2 expr 66K 106, 5HT1a antag -8 and HTR1A agonist 0.
COc1cc2c(cc1OC)CN(C(=O)Cc1ccc(OC)c(S(=O)(=O)N3CCOCC3)c1)CC2 was read as HTR1E agonist 25*, 5HT1E antag 6, HER2 expr 66K 104, 5HT1a antag -1 and HTR1A agonist -1.
O=C1C2ON(c3ccccc3)C(c3cccnc3)C2C(=O)N1c1ccc(Cl)c(Cl)c1 (configuration not stated) was read as HTR1E agonist 0, 5HT1E antag 7, HER2 expr 66K -18* and HTR1A agonist 1.
Screening Cn1cc(C(=O)NC2CCCCC2)c(=O)c2cc(S(=O)(=O)N3CCCC3)ccc21 returned HTR1E agonist 0, 5HT1E antag -9, HER2 expr 66K -4.8*, 5HT1a antag -10 and HTR1A agonist -3.
Screening CCOC(=O)/C=C1\NC(C)(C)Cc2cc(OC)c(O)cc21 returned HTR1E agonist 1, 5HT1E antag 7, HER2 expr 66K 86, 5HT1a antag -6 and HTR1A agonist -4.
For Cc1cc(-c2ccccc2)c(C#N)c(N)n1 the results were HER2 expr 66K 102.
Screening Cc1ccccc1OCC(O)Cn1c(=N)n(CCN2CCOCC2)c2ccccc21 (configuration not stated) returned HTR1E agonist 0, 5HT1E antag 2, HER2 expr 66K 96, 5HT1a antag 30 and HTR1A agonist 1.
Screening COc1ccc(-c2nc(CSCC(=O)N3CCN(C4CCCCC4)CC3)c(C)o2)cc1OC returned HTR1E agonist 0, 5HT1E antag 8, HER2 expr 66K 112, 5HT1a antag 0 and HTR1A agonist -1.
`O=C(Nc1ccccc1Oc1ccccc1)C1CC1` gave HTR1E agonist -1, 5HT1E antag 1, HER2 expr 66K 87, 5HT1a antag 16 and HTR1A agonist -1.
For CC(=O)Nc1ccc(S(=O)(=O)c2ccc(N)cc2)cc1 the results were HTR1E agonist 0, 5HT1E antag -8, HER2 expr 66K 90, 5HT1a antag -8 and HTR1A agonist -3.
For COCCOC(=O)c1c(C)nc(SCC(=O)Nc2ccc(OC)cc2)c(C#N)c1-c1ccco1 the results were HTR1E agonist 0, 5HT1E antag 34*, HER2 expr 66K 127 and HTR1A agonist 5.
Screening CCN(CC)c1ccc2cc(C(=O)Nc3ccccn3)c(=O)oc2c1 returned HTR1E agonist 6, 5HT1E antag -32, HER2 expr 66K 82 and HTR1A agonist 57*.
For O=C(CN1C(=O)c2ccccc2S1(=O)=O)N1CCc2ccccc2C1 the results were HTR1E agonist 0, 5HT1E antag -10, HER2 expr 66K 113, 5HT1a antag -11 and HTR1A agonist 0.
Screening Cc1ccc(-c2nn3c(C)nnc3s2)cc1NCc1c(F)cccc1Cl returned HTR1E agonist 2, 5HT1E antag 8, HER2 expr 66K 78, 5HT1a antag 45* and HTR1A agonist 0.
`COc1ccc(C2C=C(c3ccc(C)cc3)Nc3ncnn32)cc1` (configuration not stated) gave HTR1E agonist 0, 5HT1E antag 21, HER2 expr 66K 71 and HTR1A agonist -2.
`O=C(O)CCc1nn2cc(-c3ccccc3)nc2[nH]c1=O` gave HTR1E agonist 2, 5HT1E antag -5, HER2 expr 66K -19* and HTR1A agonist -1.
Screening CC(C)CSc1nc(N2CCOCC2)c2c(c1C#N)CC(C)(C)SC2 returned HTR1E agonist -1, 5HT1E antag 29*, HER2 expr 66K 151 and HTR1A agonist -1.
Screening CCOC(=O)c1[nH]c2c(c1C)C(=O)CC(c1ccco1)C2 (configuration not stated) returned HTR1E agonist 0, 5HT1E antag 74*, HER2 expr 66K 27, 5HT1a antag 53* and HTR1A agonist -1.
Screening O=C(COC(=O)c1ccco1)NCc1ccco1 returned HTR1E agonist 0, 5HT1E antag 6, HER2 expr 66K 93, 5HT1a antag 8 and HTR1A agonist -2.
Screening CS(=O)(=O)N1CCN(C(=O)c2cc(-c3ccncc3)nc3ccc(Cl)cc23)CC1 returned HTR1E agonist 1, 5HT1E antag 10, HER2 expr 66K 74, 5HT1a antag -4 and HTR1A agonist 2.
`OC1CCN(c2c3c(nc4cc(-c5cccc(F)c5)nn24)CCCC3)CC1` gave HTR1E agonist 0, 5HT1E antag 31*, 5HT1a antag 2 and HTR1A agonist 1.
For COc1cc(/C=C(/C#N)c2ccc(F)cc2)ccc1OCc1ccc(C(=O)O)o1 the results were HTR1E agonist 0, 5HT1E antag -3, HER2 expr 66K 84, 5HT1a antag -1 and HTR1A agonist 4.
For O=S(=O)(CCSc1nc2ccccc2o1)c1nc2ccccc2s1 the results were HTR1E agonist -1, 5HT1E antag 22, HER2 expr 66K -14*, 5HT1a antag 47* and HTR1A agonist -4.
For Cn1c(C(=O)N2CCN(c3ccc(F)cc3)CC2)cc2c(=O)n(C)c3ccccc3c21 the results were HTR1E agonist 0, 5HT1E antag -2, HER2 expr 66K 77, 5HT1a antag -9 and HTR1A agonist 1.
For Cn1c(=O)cc(SCC(=O)NCC2CCCO2)c2ccccc21 (configuration not stated) the results were HTR1E agonist -1, 5HT1E antag -4, HER2 expr 66K 79, 5HT1a antag 5 and HTR1A agonist 1.
Screening CCn1c(COc2ccc3c(c2)OCO3)nnc1SCC(=O)c1ccccc1 returned HTR1E agonist 0, 5HT1E antag 6, HER2 expr 66K 66, 5HT1a antag -4 and HTR1A agonist -1.
COc1ccc(C(c2nnnn2C2CCCCC2)N2CCN(c3ccccc3)CC2)cc1 (configuration not stated) was read as HTR1E agonist 0, 5HT1E antag 3, HER2 expr 66K 99, 5HT1a antag 52* and HTR1A agonist -1.
O=C(O)c1ccccc1NCN1C(=O)C2CC=C(Cl)CC2C1=O (configuration not stated) was read as HTR1E agonist 0, 5HT1E antag -4, HER2 expr 66K -22*, 5HT1a antag -23 and HTR1A agonist -1.
Screening CN1CCN(CC(=O)N2CCn3c4c(c5cc(C6CCCCC6)ccc53)CCCC42)CC1 (configuration not stated) returned HTR1E agonist -1, 5HT1E antag -13, HER2 expr 66K -16*, 5HT1a antag -21 and HTR1A agonist 5.
Screening COc1ccccc1N1CCN(C(=O)c2c(C)cc(=O)oc2C)CC1 returned HTR1E agonist 0, 5HT1E antag 9, HER2 expr 66K 146 and HTR1A agonist 1.
